Results as given in PubChem BioAssay AID743135 (Broad Institute, 2013).
Inconclusive results are not listed. Active and inactive are the calls of the source.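 How the source made its calls: active means fitted drop in cell viability signal with half-maximal potency at most twice the top valid dose; inconclusive means flat fit with a 30 to 70% drop, or poor fit; inactive means opposite direction, flat within 30%, or potency beyond limit.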

Test: HEK293 cell cytotoxicity, dose response, cytotoxicity control, ATP luminescence, dry powder, Set3, 50 µM top (AID 743135)

SMILES | outcome | activity change, negative = cytotoxicity
Cc1c(C(=O)O)sc2nc(/C=C/c3cccc(C(N)=O)c3)[nH]c(=O)c12 | inactive | –
Cc1c(C(=O)O)sc2nc(/C=C/c3cccc(N4CCNCC4)c3)[nH]c(=O)c12 | inactive | –
Cc1c(C(=O)O)sc2nc(/C=C/c3cccc(C(F)(F)F)c3)[nH]c(=O)c12 | inactive | –
Cc1c(C(=O)O)sc2nc(/C=C/c3ccc4cc[nH]c4c3)[nH]c(=O)c12 | inactive | –
Cc1c(C(=O)O)sc2nc(/C=C/c3cnc4ccccc4c3)[nH]c(=O)c12 | inactive | –
Cc1c(C(=O)O)sc2nc(/C=C/c3ccccn3)[nH]c(=O)c12 | inactive | –
Cc1c(C(=O)O)sc2nc(/C=C/c3ccnc4ccccc34)[nH]c(=O)c12 | inactive | –
Cc1c(C(=O)O)sc2nc(CCc3cccc(O)c3)[nH]c(=O)c12 | inactive | –
Cc1c(C(=O)O)sc2nc(/C=C/c3cccc(OC(F)(F)F)c3)[nH]c(=O)c12 | inactive | –
COc1cccc(/C=C/c2nc3sc(C(=O)O)c(C)c3c(=O)[nH]2)c1 | inactive | –
Cc1c(C(=O)O)sc2nc(/C=C/c3cccc([N+](=O)[O-])c3)[nH]c(=O)c12 | inactive | –
Cc1c(C(=O)O)sc2nc(/C=C/c3cccc(C(=O)O)c3)[nH]c(=O)c12 | inactive | –
Cc1c(C(=O)O)sc2nc(/C=C/c3ccc4ccccc4c3)[nH]c(=O)c12 | inactive | –
Cc1c(C(=O)O)sc2nc(/C=C/c3cccnc3N)[nH]c(=O)c12 | – | -17.4% [at 12 µM] (inactive)
Cc1c(C(=O)O)sc2nc(/C=C/c3ccc(O)cn3)[nH]c(=O)c12 | – | 6.21% [at 1.2 µM] (inactive)
Cc1c(C(=O)O)sc2nc(/C=C/C3CC3)[nH]c(=O)c12 | inactive | –
Cc1c(C(=O)O)sc2nc(/C=C/c3cccc(O)c3)[nH]c(=O)c12 | inactive | –
Cc1c(C(=O)O)sc2nc(/C=C/c3ccc(N)nc3)[nH]c(=O)c12 | inactive | –
Cc1c(C(=O)O)sc2nc(/C=C/c3ccccc3O)[nH]c(=O)c12 | inactive | –
Cc1c(C(=O)O)sc2nc(/C=C/c3cccc(N4CCOCC4)n3)[nH]c(=O)c12 | inactive | –
Cc1c(C(=O)O)sc2nc(/C=C/c3ccccc3)[nH]c(=O)c12 | inactive | –
Cc1c(C(=O)O)sc2nc(/C=C/c3cc4ccccc4cn3)[nH]c(=O)c12 | inactive | –
Cc1c(C(=O)O)sc2nc(/C=C/c3cccc(F)c3)[nH]c(=O)c12 | inactive | –
Cc1c(C(=O)O)sc2nc(/C=C/c3cccnc3)[nH]c(=O)c12 | inactive | –
Cc1c(C(=O)O)sc2nc(/C=C/C=C/c3ccccc3)[nH]c(=O)c12 | inactive | –
Cc1c(C(=O)O)sc2nc(/C=C/c3ccc4[nH]ccc4c3)[nH]c(=O)c12 | inactive | –
Cc1c(C(=O)O)sc2nc(/C=C/c3cccc(N)c3)[nH]c(=O)c12 | inactive | –
Cc1c(C(=O)O)sc2nc(/C=C/c3cccc(=O)[nH]3)[nH]c(=O)c12 | inactive | –
Cc1c(C(=O)O)sc2nc(/C=C/c3ccc4[nH]ccc4n3)[nH]c(=O)c12 | – | -5.92% [at 12 µM] (inactive)
